Assay in all cases: DAPPL (digital affinity profiling via proximity ligation, sequencing); 10 mM Tris-HCl pH 7.5, 50 mM NaCl, 1 mM DTT, 4% glycerol, room temperature, 30 min; GST-TFs on glutathione beads, 16-mer random dsDNA library, 0.1% formaldehyde crosslink after washing; high values mean tight binding
Assay [1] addresses T1, FLI1 (Homo sapiens, UniProt Q01543 1-452).
T1 sequence: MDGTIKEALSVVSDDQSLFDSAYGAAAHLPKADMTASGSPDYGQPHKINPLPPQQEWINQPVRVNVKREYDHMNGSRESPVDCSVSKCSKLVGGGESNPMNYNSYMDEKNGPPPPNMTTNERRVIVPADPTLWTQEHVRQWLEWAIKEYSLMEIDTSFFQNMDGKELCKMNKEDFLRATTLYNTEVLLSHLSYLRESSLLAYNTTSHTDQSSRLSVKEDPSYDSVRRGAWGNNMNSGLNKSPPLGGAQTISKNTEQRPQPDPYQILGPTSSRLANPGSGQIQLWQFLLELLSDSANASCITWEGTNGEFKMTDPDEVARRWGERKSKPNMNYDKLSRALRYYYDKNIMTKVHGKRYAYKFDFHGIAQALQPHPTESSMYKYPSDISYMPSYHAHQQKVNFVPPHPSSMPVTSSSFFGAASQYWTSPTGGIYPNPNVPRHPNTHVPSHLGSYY
The note with it: protein: recombinant; tags: N-terminal GST; dsDNA, one strand shown. The gist of the method: (§1)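 Sequencing on an Illumina NextSeq500 followed washing, crosslinking with 0.1% formaldehyde, proximity ligation (BsaI/T4 ligase, 1 h, 37 °C) and PCR amplification of pools that had been incubated for 30 min at room temperature with 200 nmole of a random double-stranded 16-mer DNA library in Tris/NaCl/DTT/glycerol buffer. Each pool held DNA-barcoded human transcription factors, expressed in yeast as GST fusions and captured on glutathione beads, plus a tag-only sample. Binding signal is a hexamer's read frequency for a factor divided by its frequency in the tag-only sample.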

Assay [2] has as its target T2, ELK1 (Homo sapiens, UniProt P19419 1-428).
T2 sequence: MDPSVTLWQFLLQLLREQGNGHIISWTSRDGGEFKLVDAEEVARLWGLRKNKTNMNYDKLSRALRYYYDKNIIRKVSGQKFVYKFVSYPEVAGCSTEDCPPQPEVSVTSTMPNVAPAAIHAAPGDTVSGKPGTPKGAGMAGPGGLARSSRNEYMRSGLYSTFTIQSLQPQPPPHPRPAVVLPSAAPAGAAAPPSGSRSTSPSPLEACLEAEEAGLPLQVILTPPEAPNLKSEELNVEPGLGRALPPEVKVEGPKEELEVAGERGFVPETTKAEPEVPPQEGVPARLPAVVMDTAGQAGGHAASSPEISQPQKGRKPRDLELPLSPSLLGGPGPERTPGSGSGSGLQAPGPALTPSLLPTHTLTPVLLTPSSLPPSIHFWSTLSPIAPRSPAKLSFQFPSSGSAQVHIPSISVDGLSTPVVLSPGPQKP
The conditions noted are these: protein: recombinant; tags: N-terminal GST; dsDNA, one strand shown. Summed up: as §1

Assay [3] addresses T3, GABPA (Homo sapiens, UniProt Q06546 1-454).
T3 sequence: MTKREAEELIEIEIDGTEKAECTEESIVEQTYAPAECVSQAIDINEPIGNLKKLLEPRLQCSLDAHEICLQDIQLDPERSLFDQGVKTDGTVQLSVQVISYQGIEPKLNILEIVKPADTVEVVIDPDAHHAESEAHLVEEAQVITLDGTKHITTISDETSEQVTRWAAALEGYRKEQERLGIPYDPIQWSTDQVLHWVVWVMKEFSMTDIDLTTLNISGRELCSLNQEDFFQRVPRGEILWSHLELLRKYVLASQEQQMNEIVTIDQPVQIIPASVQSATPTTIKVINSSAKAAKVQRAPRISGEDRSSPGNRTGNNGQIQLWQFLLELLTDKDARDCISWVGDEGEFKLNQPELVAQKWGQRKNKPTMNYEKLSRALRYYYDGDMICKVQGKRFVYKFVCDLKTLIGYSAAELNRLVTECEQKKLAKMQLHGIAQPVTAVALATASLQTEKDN
The conditions noted are these: protein: recombinant; tags: N-terminal GST; dsDNA, one strand shown. The gist of the method: as §1

In assay [4] the target is ELF1 (Homo sapiens, UniProt P32519 1-619). The note with it: protein: recombinant; tags: N-terminal GST; dsDNA, one strand shown. The gist of the method:
as §1

In assay [5] the target is T4, EHF (Homo sapiens, UniProt Q9NZC4 1-300).
T4 sequence: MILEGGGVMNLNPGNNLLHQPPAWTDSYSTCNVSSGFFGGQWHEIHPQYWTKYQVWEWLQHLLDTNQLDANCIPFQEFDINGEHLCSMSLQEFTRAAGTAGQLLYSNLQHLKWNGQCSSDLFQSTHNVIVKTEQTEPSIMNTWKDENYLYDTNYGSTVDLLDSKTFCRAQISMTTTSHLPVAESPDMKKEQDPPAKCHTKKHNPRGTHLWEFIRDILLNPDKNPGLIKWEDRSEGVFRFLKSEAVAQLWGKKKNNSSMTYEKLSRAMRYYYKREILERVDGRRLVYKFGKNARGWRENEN
The note with it: protein: recombinant; tags: N-terminal GST; dsDNA, one strand shown. The gist of the method: as §1

In assay [6] the target is SPI1 (Homo sapiens, UniProt P17947 1-270). The conditions noted are these: protein: recombinant; tags: N-terminal GST; dsDNA, one strand shown. The gist of the method:
as §1

Assay [7] addresses SPIB (Homo sapiens, UniProt Q01892 1-262). The note with it: protein: recombinant; tags: N-terminal GST; dsDNA, one strand shown. The gist of the method: as §1
The target of assay [8] is T5, ELK3 (Homo sapiens, UniProt P41970 1-407).
T5 sequence: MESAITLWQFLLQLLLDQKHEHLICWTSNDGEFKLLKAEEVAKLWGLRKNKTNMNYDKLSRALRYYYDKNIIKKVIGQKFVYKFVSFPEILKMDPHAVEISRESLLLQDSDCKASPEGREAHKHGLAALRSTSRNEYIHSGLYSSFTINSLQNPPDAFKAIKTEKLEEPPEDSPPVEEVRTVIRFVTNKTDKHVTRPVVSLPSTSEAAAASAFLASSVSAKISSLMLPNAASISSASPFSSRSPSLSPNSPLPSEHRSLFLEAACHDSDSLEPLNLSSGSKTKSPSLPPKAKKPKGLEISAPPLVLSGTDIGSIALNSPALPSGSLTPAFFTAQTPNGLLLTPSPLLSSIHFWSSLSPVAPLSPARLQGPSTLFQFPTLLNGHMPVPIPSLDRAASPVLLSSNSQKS
The conditions noted are these: protein: recombinant; tags: N-terminal GST; dsDNA, one strand shown. The gist of the method:
as §1

Assay [9] concerns the target T6, FEV (Homo sapiens, UniProt Q99581 1-238).
T6 sequence: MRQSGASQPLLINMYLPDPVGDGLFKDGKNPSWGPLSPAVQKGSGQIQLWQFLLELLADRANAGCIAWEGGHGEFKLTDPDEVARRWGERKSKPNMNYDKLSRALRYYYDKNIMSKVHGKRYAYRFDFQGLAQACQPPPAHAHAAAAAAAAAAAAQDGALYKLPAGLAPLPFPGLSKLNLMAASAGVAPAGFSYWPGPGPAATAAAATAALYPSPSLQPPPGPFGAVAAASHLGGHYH
The conditions noted are these: protein: recombinant; tags: N-terminal GST; dsDNA, one strand shown. Summed up: as §1

In assay [10] the target is ETV5 (Homo sapiens, UniProt P41161 1-510). The note with it: protein: recombinant; tags: N-terminal GST; dsDNA, one strand shown. Summed up: as §1
Chain of ETV5 (P41161 whole entry): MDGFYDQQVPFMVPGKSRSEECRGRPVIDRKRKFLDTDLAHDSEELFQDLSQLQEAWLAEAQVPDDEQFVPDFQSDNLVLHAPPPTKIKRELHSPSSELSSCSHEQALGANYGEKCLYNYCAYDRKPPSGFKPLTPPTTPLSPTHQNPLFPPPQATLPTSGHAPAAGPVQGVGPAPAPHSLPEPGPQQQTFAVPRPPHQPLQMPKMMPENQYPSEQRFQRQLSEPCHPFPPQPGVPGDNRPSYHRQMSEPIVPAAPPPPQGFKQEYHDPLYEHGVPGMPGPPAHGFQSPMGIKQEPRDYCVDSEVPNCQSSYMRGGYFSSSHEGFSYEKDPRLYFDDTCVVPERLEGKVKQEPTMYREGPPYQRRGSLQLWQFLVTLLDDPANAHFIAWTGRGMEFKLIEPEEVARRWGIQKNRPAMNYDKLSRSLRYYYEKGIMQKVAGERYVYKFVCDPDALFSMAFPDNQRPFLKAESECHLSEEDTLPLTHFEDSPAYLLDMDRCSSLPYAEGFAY
The target of assay [11] is HSF1 (Homo sapiens, UniProt Q00613 1-529). The conditions noted are these: protein: recombinant; tags: N-terminal GST; chain copies: 3; dsDNA, one strand shown. The gist of the method:
as §1

The target of assay [12] is T7, SPIC (Homo sapiens, UniProt Q8N5J4 1-248).
T7 sequence: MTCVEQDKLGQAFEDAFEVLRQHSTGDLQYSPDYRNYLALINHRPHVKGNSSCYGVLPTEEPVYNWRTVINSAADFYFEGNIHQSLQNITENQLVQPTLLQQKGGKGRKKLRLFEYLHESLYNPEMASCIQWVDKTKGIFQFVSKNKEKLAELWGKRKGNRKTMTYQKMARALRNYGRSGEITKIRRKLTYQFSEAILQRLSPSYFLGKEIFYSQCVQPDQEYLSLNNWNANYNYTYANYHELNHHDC
The conditions noted are these: protein: recombinant; tags: N-terminal GST; dsDNA, one strand shown. The gist of the method: as §1

In assay [13] the target is ELF4 (Homo sapiens, UniProt Q99607 1-663). The conditions noted are these: protein: recombinant; tags: N-terminal GST; dsDNA, one strand shown. The gist of the method:
as §1

Assay [14] deals with T8, ELK4 (Homo sapiens, UniProt P28324-2 1-405).
T8 sequence: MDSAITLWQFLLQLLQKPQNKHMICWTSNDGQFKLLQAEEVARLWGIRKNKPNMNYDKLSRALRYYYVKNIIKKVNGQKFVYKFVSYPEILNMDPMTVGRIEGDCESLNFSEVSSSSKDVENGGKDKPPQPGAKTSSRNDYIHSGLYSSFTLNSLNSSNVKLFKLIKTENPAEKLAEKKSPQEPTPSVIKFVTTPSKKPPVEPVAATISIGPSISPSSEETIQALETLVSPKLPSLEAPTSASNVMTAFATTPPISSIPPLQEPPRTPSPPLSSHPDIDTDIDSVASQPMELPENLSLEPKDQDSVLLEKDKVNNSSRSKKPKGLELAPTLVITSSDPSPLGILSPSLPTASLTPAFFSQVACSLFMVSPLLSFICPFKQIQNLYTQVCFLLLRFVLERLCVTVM
The note with it: protein: recombinant; tags: N-terminal GST; dsDNA, one strand shown. Summed up:
as §1

In assay [15] the target is T9, ETV2 (Homo sapiens, UniProt O00321 1-342).
T9 sequence: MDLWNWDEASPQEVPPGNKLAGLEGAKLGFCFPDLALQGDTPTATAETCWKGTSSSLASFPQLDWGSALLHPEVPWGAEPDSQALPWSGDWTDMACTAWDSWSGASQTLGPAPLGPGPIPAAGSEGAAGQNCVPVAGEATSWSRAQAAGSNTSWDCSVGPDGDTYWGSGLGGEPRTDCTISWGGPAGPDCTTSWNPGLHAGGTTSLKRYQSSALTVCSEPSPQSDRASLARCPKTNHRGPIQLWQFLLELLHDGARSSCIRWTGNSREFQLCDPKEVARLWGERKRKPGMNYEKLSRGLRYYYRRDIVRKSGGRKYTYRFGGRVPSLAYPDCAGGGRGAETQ
The note with it: protein: recombinant; tags: N-terminal GST; dsDNA, one strand shown. The gist of the method: as §1

Assay [16] deals with T10, ELF3 (Homo sapiens, UniProt P78545 1-371).
T10 sequence: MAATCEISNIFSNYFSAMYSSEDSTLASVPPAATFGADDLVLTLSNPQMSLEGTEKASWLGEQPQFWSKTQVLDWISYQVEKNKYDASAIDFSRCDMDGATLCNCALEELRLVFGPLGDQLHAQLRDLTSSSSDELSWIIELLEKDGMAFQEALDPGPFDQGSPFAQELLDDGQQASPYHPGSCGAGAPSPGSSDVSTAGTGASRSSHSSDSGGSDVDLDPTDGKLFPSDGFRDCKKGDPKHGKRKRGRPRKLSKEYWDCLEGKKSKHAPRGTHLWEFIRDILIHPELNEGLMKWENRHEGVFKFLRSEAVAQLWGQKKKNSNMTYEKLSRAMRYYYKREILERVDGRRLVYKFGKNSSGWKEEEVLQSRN
The conditions noted are these: protein: recombinant; tags: N-terminal GST; dsDNA, one strand shown. The gist of the method: as §1

Assay [17] deals with CRX (Homo sapiens, UniProt O43186 1-299). The conditions noted are these: protein: recombinant; tags: N-terminal GST; dsDNA, one strand shown. The gist of the method: as §1
Chain of CRX (O43186 whole entry): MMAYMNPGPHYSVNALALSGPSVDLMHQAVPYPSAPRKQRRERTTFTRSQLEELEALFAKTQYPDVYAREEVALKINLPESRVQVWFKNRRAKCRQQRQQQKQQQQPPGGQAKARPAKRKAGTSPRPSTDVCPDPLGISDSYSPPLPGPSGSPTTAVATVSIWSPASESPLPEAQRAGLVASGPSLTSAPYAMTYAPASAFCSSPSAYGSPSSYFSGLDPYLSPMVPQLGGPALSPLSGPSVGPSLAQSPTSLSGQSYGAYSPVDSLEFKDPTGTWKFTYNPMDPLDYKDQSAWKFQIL
In assay [18] the target is ETV1 (Homo sapiens, UniProt P50549 1-477). The conditions noted are these: protein: recombinant; tags: N-terminal GST; dsDNA, one strand shown. The gist of the method: as §1
Chain of ETV1 (P50549 whole entry): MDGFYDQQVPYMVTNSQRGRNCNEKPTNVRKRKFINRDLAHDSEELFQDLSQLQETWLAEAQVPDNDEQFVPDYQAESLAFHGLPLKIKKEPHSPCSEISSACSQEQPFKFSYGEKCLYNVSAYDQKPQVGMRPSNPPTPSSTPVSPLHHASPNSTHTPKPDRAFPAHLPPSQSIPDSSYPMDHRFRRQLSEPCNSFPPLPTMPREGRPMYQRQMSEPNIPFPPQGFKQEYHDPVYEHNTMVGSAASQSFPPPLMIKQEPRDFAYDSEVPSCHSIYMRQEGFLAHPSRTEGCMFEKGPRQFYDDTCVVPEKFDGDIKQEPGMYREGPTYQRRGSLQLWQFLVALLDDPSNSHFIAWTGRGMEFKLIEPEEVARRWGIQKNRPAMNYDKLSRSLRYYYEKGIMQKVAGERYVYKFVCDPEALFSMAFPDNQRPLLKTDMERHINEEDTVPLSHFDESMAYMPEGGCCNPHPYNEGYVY

Chain of HSF1 (Q00613 whole entry): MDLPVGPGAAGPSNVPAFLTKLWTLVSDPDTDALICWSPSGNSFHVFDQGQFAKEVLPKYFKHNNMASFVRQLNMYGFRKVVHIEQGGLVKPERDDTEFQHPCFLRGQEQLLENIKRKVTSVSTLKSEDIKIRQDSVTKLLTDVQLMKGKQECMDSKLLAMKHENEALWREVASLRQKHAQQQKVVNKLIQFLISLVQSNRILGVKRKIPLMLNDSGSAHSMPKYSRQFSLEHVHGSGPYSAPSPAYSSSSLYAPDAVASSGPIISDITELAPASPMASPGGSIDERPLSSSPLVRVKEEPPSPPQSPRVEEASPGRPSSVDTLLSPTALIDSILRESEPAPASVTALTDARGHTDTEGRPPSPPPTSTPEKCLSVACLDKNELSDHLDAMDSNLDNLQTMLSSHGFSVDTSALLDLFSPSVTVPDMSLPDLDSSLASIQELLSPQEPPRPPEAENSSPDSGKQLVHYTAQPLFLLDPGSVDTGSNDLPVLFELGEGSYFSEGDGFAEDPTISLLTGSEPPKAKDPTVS
Chain of SPIB (Q01892 whole entry): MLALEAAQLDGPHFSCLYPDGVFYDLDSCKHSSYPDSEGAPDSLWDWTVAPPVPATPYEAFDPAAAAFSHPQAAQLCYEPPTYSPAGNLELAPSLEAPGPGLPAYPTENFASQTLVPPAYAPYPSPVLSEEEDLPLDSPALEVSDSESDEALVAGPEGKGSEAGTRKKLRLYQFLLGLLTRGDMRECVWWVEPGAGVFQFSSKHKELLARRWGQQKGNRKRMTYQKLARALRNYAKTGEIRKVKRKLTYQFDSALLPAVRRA
Chain of ELF4 (Q99607 whole entry): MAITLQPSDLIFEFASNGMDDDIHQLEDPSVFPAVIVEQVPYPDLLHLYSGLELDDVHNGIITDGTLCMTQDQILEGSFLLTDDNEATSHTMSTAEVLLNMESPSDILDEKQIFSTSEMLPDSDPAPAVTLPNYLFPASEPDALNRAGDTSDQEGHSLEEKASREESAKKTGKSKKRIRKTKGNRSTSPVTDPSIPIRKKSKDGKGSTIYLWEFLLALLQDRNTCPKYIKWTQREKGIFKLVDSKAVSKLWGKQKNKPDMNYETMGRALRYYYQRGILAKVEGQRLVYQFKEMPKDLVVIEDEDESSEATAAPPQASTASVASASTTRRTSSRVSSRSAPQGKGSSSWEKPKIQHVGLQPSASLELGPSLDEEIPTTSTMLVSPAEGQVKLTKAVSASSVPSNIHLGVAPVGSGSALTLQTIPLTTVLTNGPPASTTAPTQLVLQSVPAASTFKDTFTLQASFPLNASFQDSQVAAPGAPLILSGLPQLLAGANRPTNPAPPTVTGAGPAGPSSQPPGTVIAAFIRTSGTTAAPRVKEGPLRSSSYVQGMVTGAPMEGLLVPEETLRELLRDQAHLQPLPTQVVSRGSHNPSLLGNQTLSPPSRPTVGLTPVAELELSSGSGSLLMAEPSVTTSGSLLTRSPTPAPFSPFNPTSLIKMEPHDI
Chain of ELF1 (P32519 whole entry): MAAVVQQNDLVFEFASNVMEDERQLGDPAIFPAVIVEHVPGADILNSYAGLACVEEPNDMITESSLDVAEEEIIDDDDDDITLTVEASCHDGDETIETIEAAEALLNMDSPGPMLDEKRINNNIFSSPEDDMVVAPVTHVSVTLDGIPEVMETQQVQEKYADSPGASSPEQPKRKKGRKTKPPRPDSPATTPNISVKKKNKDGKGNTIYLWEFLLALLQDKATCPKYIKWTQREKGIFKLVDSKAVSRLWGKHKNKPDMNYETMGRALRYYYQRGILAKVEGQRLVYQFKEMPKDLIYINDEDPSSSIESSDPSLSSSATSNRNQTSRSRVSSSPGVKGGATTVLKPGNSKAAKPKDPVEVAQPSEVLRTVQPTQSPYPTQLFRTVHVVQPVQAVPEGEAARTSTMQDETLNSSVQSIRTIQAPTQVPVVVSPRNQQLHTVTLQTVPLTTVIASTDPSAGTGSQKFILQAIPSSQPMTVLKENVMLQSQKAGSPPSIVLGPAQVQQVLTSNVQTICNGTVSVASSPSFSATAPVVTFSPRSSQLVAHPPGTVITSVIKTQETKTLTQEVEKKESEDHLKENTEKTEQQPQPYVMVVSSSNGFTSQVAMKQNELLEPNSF

For the sequence ACCGAA, the binding signal is 1.09 fold enrichment (6-mer frequency, TF over GST control) in assay [1]; 1.04 fold enrichment (6-mer frequency, TF over GST control) in [2]; 1.05 fold enrichment (6-mer frequency, TF over GST control) in assay [3]; 1.11 fold enrichment (6-mer frequency, TF over GST control) in [4]; 1 fold enrichment (6-mer frequency, TF over GST control) in [5]; 1.06 fold enrichment (6-mer frequency, TF over GST control) in assay [6]. Further, the binding signal in assay [7] was 1.01 fold enrichment (6-mer frequency, TF over GST control); in assay [8], 1.01 fold enrichment (6-mer frequency, TF over GST control); in [9] it was 1.05 fold enrichment (6-mer frequency, TF over GST control); in assay [10], 1.06 fold enrichment (6-mer frequency, TF over GST control); in assay [11], 1.25 fold enrichment (6-mer frequency, TF over GST control); in [12] it was 1.12 fold enrichment (6-mer frequency, TF over GST control). Further, the binding signal is 1.03 fold enrichment (6-mer frequency, TF over GST control) in assay [13]; 1.06 fold enrichment (6-mer frequency, TF over GST control) in assay [14]; 1.19 fold enrichment (6-mer frequency, TF over GST control) in assay [15]; 1.11 fold enrichment (6-mer frequency, TF over GST control) in assay [16]; 1.08 fold enrichment (6-mer frequency, TF over GST control) in assay [17]; 1.05 fold enrichment (6-mer frequency, TF over GST control) in [18].

The values are drawn from article PMC7862700, “An all-to-all approach to the identification of sequence-specific readers for epigenetic DNA modifications on cytosine”.
